Screening results: PubChem, Center for Chemical Genomics, University of Michigan
Rows were chosen to be rich in hits. Some 0.9% of all compounds tested hit in one or more screens of this group.
CDC25B-CDK2 inh – human CDC25B-CDK2/CyclinA binding inhibition; HTRF CDC25B-CDK2/CyclinA binding, anti-His/anti-Flag; active compounds read high; z-score (test concentration not listed); 94,000 tested, 0.72% active; AID 1259370; in the data active means z-score above about 3.2
TAR Tat displ – HIV-1 TAR-Tat binding disruption; HIV-1 TAR RNA, Tat peptide displacement FRET; active compounds read high; z-score (test concentration not listed); 100,000 tested, 0.6% active; active means z-score of 3 or more in at least 2 runs
* = called active by the depositor; . = not tested or not shown.

SMILES	CDC25B-CDK2 inh	TAR Tat displ
CC1=C(C(=O)N(CC(=O)NCCc2cccs2)c2ccc(Cl)cc2)SCCO1	0.15	0.19
CCCCOC(=O)COc1ccc2c(C)cc(=O)oc2c1	-1.5	.
COc1cc(/C=C/C(=O)CC(=O)/C=C/c2ccc(O)c(OC)c2)ccc1O	.	15*
O=C(Nc1ccc(O)cc1)c1cccc(-n2cnnc2)n1	.	12*
CN1CCN(c2cc3c(cc2F)c(=O)c(S(=O)(=O)c2cccc(Cl)c2)cn3C)CC1	.	-0.06
CCOC(=O)C1CCN(C(=O)c2sc3nc4n(c(=O)c3c2C)CCCC4)CC1	.	1.4
Cc1ccc(S(=O)(=O)c2nc(S(C)(=O)=O)sc2NCCCN(C)C)cc1	0.13	-0.12
CCN(CC)C(=O)c1oc2ccccc2c1NC(=O)c1ccc2c(c1)OCO2	.	7*
CN(Cc1ccccc1)c1nnc(NC(=O)Nc2ccc3c(c2)OCCO3)s1	-0.57	3.6
COc1ccc(N2CSC3=C(C#N)C(c4cccc(Br)c4)CC(=O)N3C2)c(OC)c1 (stereo not given)	1.8	0.31
CCC(=O)Nc1ccc2c(c1)sc(=O)n2C	.	1.1
O=[N+]([O-])c1ccc(N2CCN(c3ccccc3)CC2)s1	.	3.5
O=c1ccc2ccc(O)cc2o1	.	0.33
CN(C)c1ccc(C(O)C(=O)c2cccs2)cc1 (stereo not given)	0.08	0.09
COc1ccc(S(=O)(=O)[C@H]2CS(=O)(=O)C[C@@H]2N2CCC(C)CC2)cc1	-2.1	1
CC(C)CCN1CSC2=C(C#N)C(c3ccc(F)cc3)CC(=O)N2C1 (stereo not given)	5*	-0.59
COc1ccccc1/C=C/c1nc(C#N)c(N2CCNCC2)o1	9.6*	-0.52
CCOc1cc(C2Nc3cccc4cccc(c34)N2)ccc1O	-4.4	8*
COC(=O)c1[nH]c2sc3c(c2c1N)CCCC3	14*	7*
CC(c1nnc(SCC(=O)c2ccccc2)n1C)N1C(=O)COc2ccccc21 (stereo not given)	.	-0.66
Cc1noc(NC(=O)Nc2c(-c3ccccc3Cl)noc2C)c1C	-2.2	.
Cc1ccc(NS(=O)(=O)c2cc3[nH]c4c(c3cc2C)C(=O)CCC4)cc1	.	-0.82
COc1cccc2c1Oc1[nH]c(-c3ccc(O)cc3)nc(=S)c1C2	0.26	-0.64
Cc1nc(-c2ccc(S(=O)(=O)NN)cc2)c(-c2ccc([N+](=O)[O-])cc2)o1	-0.71	.
Nc1ncc(C2=C(Cl)C(O)C(Cl)=C(Cl)C2O)s1 (stereo not given)	20*	.
SMILES	CDC25B-CDK2 inh	TAR Tat displ
COC(=O)c1cc2sccc2n1CC(=O)N(C)c1ccccc1	-1.2	1.1
Cc1cccc(Nc2c(-c3ccc(C)o3)nc3cnccn23)c1	-1.1	.
Cc1cc(=O)[nH]c(-c2cccs2)n1	0.45	.
O=[N+]([O-])c1ccc(-c2ccn[nH]2)s1	-1.1	.
COCCNc1cc(N2CCN(c3ccccn3)CC2)c2noc3c2c1C(=O)c1ccccc1-3	2.7	-2.2
Cc1ccccc1Cn1c(/C=C/c2ccco2)nc2ccccc21	3.5*	-6.7
O=c1c(O)c(-c2cc(O)c(O)c(O)c2)oc2cc(O)ccc12	.	19*
O=C1c2ccccc2C(=O)c2c(NCCc3ccc(O)cc3)ccc(NCCc3ccc(O)cc3)c21	2.7	.
COc1ccc(Oc2nc(N3CCCC3)c(Cl)c3c2N(CC2CCCO2)CCS3(=O)=O)cc1 (stereo not given)	9.4*	-1.2
O=C(CSc1n[nH]c(-c2ccncc2)n1)c1c[nH]c2ccccc12	6.8*	-0.52
CN(Cc1ccco1)C(=O)c1cnc2sc3c(n2c1=O)CCCC3	.	0.5
CCCCNc1ncnc2c1cnn2-c1ccc(OC)cc1	.	1.1
O=C(C1CCC(Cn2c(=S)[nH]c3ccsc3c2=O)CC1)N1CCCC1 (stereo not given)	-1.8	.
Cc1nc(N)sc1-c1csc(Nc2ccccn2)n1	18*	.
Cc1cc2c(NC(=O)c3ccccc3C(=O)O)cccc2nn1	21*	.
FC(F)(F)C(=C(NC(=S)n1cnc2ccccc21)C(F)(F)C(F)(F)F)C(F)(F)F	-3.2	.
COCCn1c(C2CC(=O)N(c3ccccc3Cl)C2)nc2ccccc21 (stereo not given)	-1.1	-1.1
CC(=O)Nc1ccc(-n2nncc2-c2ccco2)cc1	.	1.3
CNC(=O)c1cc(=O)n(CC(=O)Nc2sc3c(c2C(=O)OC)CCC3)c2ccccc12	.	8.3*
